# Experimental data published in article PMC5540273 (PLoS ONE, 2017).
# Values joined by “and” are separate entries in the source; they are usually repeats but may differ in a detail not shown here. Equal entries are not always repeated. Where two headings read alike, the source gives them in different places.
# Columns and labels:
# CAMKK1 = settings: concentration: 1 μM, replicates: in singlicate, n = 1
# CAMKK2 = settings: concentration: 1 μM, replicates: in singlicate, n = 1
# CASK = settings: concentration: 1 μM, replicates: in singlicate, n = 1
# CDC2L1 = tested on: T1, CDC2L1; settings: concentration: 1 μM, replicates: in singlicate, n = 1
# T1 construct: gene CDK11B
# CDC2L2 = settings: concentration: 1 μM, replicates: in singlicate, n = 1
# CDC2L5 = tested on: T2, CDC2L5; settings: concentration: 1 μM, replicates: in singlicate; n = 1
# T2 construct: gene CDK13
# CDK11 = tested on: T3, CDK11; settings: concentration: 1 μM, replicates: in singlicate, n = 1
# T3 construct: gene CDK19
# CDK2 = settings: concentration: 1 μM, replicates: in singlicate; n = 1
# CDK3 = settings: concentration: 1 μM, replicates: in singlicate; n = 1
# CDK4-cyclinD1 = settings: concentration: 1 μM, replicates: in singlicate; n = 1
# CDK4-cyclinD3 = settings: concentration: 1 μM, replicates: in singlicate; n = 1
# CDK4 = settings: concentration: 1 μM, replicates: in singlicate, n = 1
# CDK5 = settings: concentration: 1 μM, replicates: in singlicate; n = 1
# CDK7 = settings: concentration: 1 μM, replicates: in singlicate, n = 1
# CDK8 = settings: concentration: 1 μM, replicates: in singlicate, n = 1
# CDK9 = settings: concentration: 1 μM, replicates: in singlicate, n = 1
# CDKL1 = settings: concentration: 1 μM, replicates: in singlicate, n = 1
# CDKL2 = settings: concentration: 1 μM, replicates: in singlicate, n = 1
# CDKL3 = settings: concentration: 1 μM, replicates: in singlicate; n = 1
# CDKL5 = settings: concentration: 1 μM, replicates: in singlicate; n = 1
# 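Further: KINOMEscan kinase panel screen.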
smiles,measurement,setting,value
O=c1cc(N2CCOCC2)nc2n(Cc3cccc4ccccc34)ccn12 [GSK2333389],%Inh,CAMKK1,0%
same,%Inh,CAMKK2,0%
same,%Inh,CASK,0%
same,%Inh,CDC2L1,0%
same,%Inh,CDC2L2,0%
same,%Inh,CDC2L5,0%
same,%Inh,CDK11,0%
same,%Inh,CDK2,12%
same,%Inh,CDK3,0%
same,%Inh,CDK4-cyclinD1,0%
same,%Inh,CDK4-cyclinD3,0%
same,%Inh,CDK4,0%
same,%Inh,CDK5,0%
same,%Inh,CDK7,0%
same,%Inh,CDK8,13%
same,%Inh,CDK9,1%
same,%Inh,CDKL1,0%
same,%Inh,CDKL2,4%
same,%Inh,CDKL3,0%
same,%Inh,CDKL5,0%
O=C(Nc1cccc(-c2nn3ncccc3c2-c2ccnc(Nc3cccc(C(F)(F)F)c3)n2)c1)c1c(F)cccc1F [GSK299495],%Inh,CAMKK1,0%
same,%Inh,CAMKK2,8%
same,%Inh,CASK,13%
same,%Inh,CDC2L1,0%
same,%Inh,CDC2L2,19%
same,%Inh,CDC2L5,0%
same,%Inh,CDK11,15%
same,%Inh,CDK2,0%
same,%Inh,CDK3,3%
same,%Inh,CDK4-cyclinD1,0%
same,%Inh,CDK4-cyclinD3,9%
same,%Inh,CDK4,18%
same,%Inh,CDK5,0%
same,%Inh,CDK7,0%
same,%Inh,CDK8,24%
same,%Inh,CDK9,0%
same,%Inh,CDKL1,0%
same,%Inh,CDKL2,14%
same,%Inh,CDKL3,0%
same,%Inh,CDKL5,0%
COc1cc2ncn(-c3cc(OCc4sccc4Cl)c(C(N)=O)s3)c2cc1OC [GSK448459],%Inh,CAMKK1,4%
same,%Inh,CAMKK2,76%
same,%Inh,CASK,12%
same,%Inh,CDC2L1,0%
same,%Inh,CDC2L2,10%
same,%Inh,CDC2L5,0%
same,%Inh,CDK11,9%
same,%Inh,CDK2,0%
same,%Inh,CDK3,8%
same,%Inh,CDK4-cyclinD1,0%
same,%Inh,CDK4-cyclinD3,0%
same,%Inh,CDK4,12%
same,%Inh,CDK5,0%
same,%Inh,CDK7,0%
same,%Inh,CDK8,69%
same,%Inh,CDK9,0%
same,%Inh,CDKL1,23%
same,%Inh,CDKL2,33%
same,%Inh,CDKL3,0%
same,%Inh,CDKL5,0%
CCc1ccnc(/C=C/c2n[nH]c3cc(Sc4ccccc4C(=O)NC)ccc23)c1,%Inh,CAMKK1,16%
same,%Inh,CAMKK2,11%
same,%Inh,CASK,34%
same,%Inh,CDC2L1,7%
same,%Inh,CDC2L2,2%
same,%Inh,CDC2L5,0%
same,%Inh,CDK11,0%
same,%Inh,CDK2,3%
same,%Inh,CDK3,0%
same,%Inh,CDK4-cyclinD1,16%
same,%Inh,CDK4-cyclinD3,0%
same,%Inh,CDK4,0%
same,%Inh,CDK5,1%
same,%Inh,CDK7,0%
same,%Inh,CDK8,0%
same,%Inh,CDK9,10%
same,%Inh,CDKL1,3%
same,%Inh,CDKL2,0%
same,%Inh,CDKL3,2%
same,%Inh,CDKL5,12%
Cn1ccc2ncnc(Oc3ccc(NC(=O)Nc4ccncc4)c(Cl)c3)c21,%Inh,CAMKK1,0%
same,%Inh,CAMKK2,2%
same,%Inh,CASK,0%
same,%Inh,CDC2L1,0%
same,%Inh,CDC2L2,0%
same,%Inh,CDC2L5,25%
same,%Inh,CDK11,0%
same,%Inh,CDK2,0%
same,%Inh,CDK3,0%
same,%Inh,CDK4-cyclinD1,0%
same,%Inh,CDK4-cyclinD3,0%
same,%Inh,CDK4,0%
same,%Inh,CDK5,0%
same,%Inh,CDK7,0%
same,%Inh,CDK8,0%
same,%Inh,CDK9,0%
same,%Inh,CDKL1,0%
same,%Inh,CDKL2,0%
same,%Inh,CDKL3,0%
same,%Inh,CDKL5,49%
NCCNS(=O)(=O)c1ccc(-c2ccnc3[nH]ccc23)cc1 [GSK977617],%Inh,CAMKK1; 1 µM,31% and 9%
same,%Inh,CAMKK2; 1 µM,37% and 16%
same,%Inh,CASK; 1 µM,19% and 21%
same,%Inh,CDC2L1; 1 µM,0% and 14%
same,%Inh,CDC2L2; 1 µM,13% and 15%
same,%Inh,CDC2L5,0%
same,%Inh,CDK11; 1 µM,9% and 0%
same,%Inh,CDK2,0%
same,%Inh,CDK3,0%
same,%Inh,CDK4-cyclinD1,0%
same,%Inh,CDK4-cyclinD3,0%
same,%Inh,CDK4; 1 µM,34% and 27%
same,%Inh,CDK5,0%
same,%Inh,CDK7; 1 µM,85% and 74%
same,%Inh,CDK8; 1 µM,20% and 19%
same,%Inh,CDK9; 1 µM,5% and 26%
same,%Inh,CDKL1; 1 µM,10% and 1%
same,%Inh,CDKL2; 1 µM,0% and 8%
same,%Inh,CDKL3,0%
same,%Inh,CDKL5,0%
CC(C)Oc1ccc2c(-c3ccnc(Nc4ccc(N5CCN(C)CC5)cc4)n3)cnn2n1 [GW696155],%Inh,CAMKK1,40%
same,%Inh,CAMKK2,44%
same,%Inh,CASK,23%
same,%Inh,CDC2L1,63%
same,%Inh,CDC2L2,51%
same,%Inh,CDC2L5,0%
same,%Inh,CDK11,19%
same,%Inh,CDK2,0%
same,%Inh,CDK3,17%
same,%Inh,CDK4-cyclinD1,94.4%
same,%Inh,CDK4-cyclinD3,97.8%
same,%Inh,CDK4,58%
same,%Inh,CDK5,0%
same,%Inh,CDK7,99.8%
same,%Inh,CDK8,8%
same,%Inh,CDK9,21%
same,%Inh,CDKL1,34%
same,%Inh,CDKL2,99.6%
same,%Inh,CDKL3,92%
same,%Inh,CDKL5,43%
CC(=O)Nc1ccc(COc2ccc(Nc3ccnc4cc(-c5ccccn5)ccc34)cc2)cc1.Cl [GW440148],%Inh,CAMKK1,4%
same,%Inh,CAMKK2,26%
same,%Inh,CASK,1%
same,%Inh,CDC2L1,12%
same,%Inh,CDC2L2,11%
same,%Inh,CDC2L5,0%
same,%Inh,CDK11,17%
same,%Inh,CDK2,1%
same,%Inh,CDK3,0%
same,%Inh,CDK4-cyclinD1,0%
same,%Inh,CDK4-cyclinD3,0%
same,%Inh,CDK4,0%
same,%Inh,CDK5,0%
same,%Inh,CDK7,0%
same,%Inh,CDK8,8%
same,%Inh,CDK9,14%
same,%Inh,CDKL1,7%
same,%Inh,CDKL2,12%
same,%Inh,CDKL3,0%
same,%Inh,CDKL5,0%
Cc1cccc(-c2nc(-c3ccc(S(C)(=O)=O)cc3)sc2-c2ccncc2)c1,%Inh,CAMKK1,4%
same,%Inh,CAMKK2,5%
same,%Inh,CASK,0%
same,%Inh,CDC2L1,0%
same,%Inh,CDC2L2,0%
same,%Inh,CDC2L5,9%
same,%Inh,CDK11,0%
same,%Inh,CDK2,14%
same,%Inh,CDK3,3%
same,%Inh,CDK4-cyclinD1,0%
same,%Inh,CDK4-cyclinD3,19%
same,%Inh,CDK4,0%
same,%Inh,CDK5,12%
same,%Inh,CDK7,25%
same,%Inh,CDK8,9%
same,%Inh,CDK9,0%
same,%Inh,CDKL1,0%
same,%Inh,CDKL2,4%
same,%Inh,CDKL3,0%
same,%Inh,CDKL5,7%
CCn1cnc2c(N)ncnc21 [GW345098],%Inh,CAMKK1,8%
same,%Inh,CAMKK2,2%
same,%Inh,CASK,31%
same,%Inh,CDC2L1,1%
same,%Inh,CDC2L2,6%
same,%Inh,CDC2L5,0%
same,%Inh,CDK11,0%
same,%Inh,CDK2,0%
same,%Inh,CDK3,1%
same,%Inh,CDK4-cyclinD1,0%
same,%Inh,CDK4-cyclinD3,0%
same,%Inh,CDK4,0%
same,%Inh,CDK5,28%
same,%Inh,CDK7,20%
same,%Inh,CDK8,7%
same,%Inh,CDK9,0%
same,%Inh,CDKL1,25%
same,%Inh,CDKL2,0%
same,%Inh,CDKL3,0%
same,%Inh,CDKL5,0%
